Screening results deposited in PubChem BioAssay by National Center for Advancing Translational Sciences (NCATS).
Six1-Eya2 inh: inhibitors of human Six1/Eya2 interaction | actives 0.56% (n = 360,000) | activity change, % (no concentration beside the values) | Q15475+O00167 | AID 651725 | AlphaScreen GST-Six1/His-Eya2 binding, biochemical; active compounds read low; in the data active means activity change below about -65%; inconclusive means mostly about -30% to -63%
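Homogeneous AlphaScreen proximity assay pairing GST-Six1 with His-tagged Eya2 (added as 5X mix: 250 nM and 500 nM) in 50 mM Tris pH 8.0, 300 mM NaCl, 1 mM TCEP. Glutathione donor and nickel acceptor beads; 1 h, 37 °C, dark.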
JMJD2A Tudor inh: inhibitors of human JMJD2A Tudor domain | AID 504339 | AlphaScreen JMJD2A-Tudor / H3K4me3 peptide binding | Potency, µM (titrated, usually from 114 µM), most hits filed as inhibitors | O75164 | actives 4.4% (n = 390,000); further: nearly all actives have a fitted effect of over 50% in size
BAZ2B block: BAZ2B (human) inhibition; Q9UIF8; AlphaScreen BAZ2B-H3K14Ac peptide displacement; Potency, µM (highest dose often 114 µM), usual class: inhibitors; actives 4.4% (n = 360,000); further: nearly all actives have a fitted effect of over 60% in size
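Compounds, titrated to a top concentration of 110 uM, were incubated 30 min at room temperature with preformed BAZ2B/acetyl-K14 H3 peptide complex (50 nM each). Proximity signal was measured by AlphaScreen after 20 min with beads.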
G9a block: inhibitors of human histone lysine methyltransferase G9a; actives 8.8% (n = 350,000); G9a H3K9 monomethylation, AlphaScreen, 2 h; Q96KQ7; Potency, µM (titrated, usually from 102 µM), usual class: inhibitors; further: nearly all actives have a fitted effect of over 75% in size
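Chemiluminescent proximity detection of H3K9 monomethylation, read after 10 min bead incubation in the dark. Reaction: 20 nM G9a, 500 nM biotin-H3K9 peptide, 20 uM SAM cofactor, 2 h, room temperature, following 15 min enzyme-compound preincubation.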
HP1b chromo inh: HP1-beta chromodomain-methylated histone interaction inhibition | AlphaScreen HP1-beta / biotin-H3K9me3 peptide binding | actives 0.56% (n = 390,000) | AID 540317 | Potency, µM (titrated, usually from 114 µM), hits mostly inhibitors; further: nearly all actives have a fitted effect of over 70% in size
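AlphaScreen: HP1-beta (50 nM) preformed 30 min with biotin-H3(1-18)K9me3 peptide (50 nM) in PBS pH 7.4, 0.01% Tween-20. Compound added for 30 min at RT, then streptavidin donor/nickel chelate acceptor beads (10 ug/mL) for 30 min.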
CtBP-E1A inh: blocks the CtBP interaction with E1A. AID 651724. actives 0.49% (n = 340,000). activity change, % (no concentration beside the values). AlphaScreen GST-E1A/His-CtBP binding, 1536-well; active compounds read low; in the data active means activity change below about -65%; inconclusive means mostly about -30% to -63%
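Steps: dispense buffer (Tris pH 8.0, NaCl 300 mM, TCEP 1 mM, BSA, Tween 20); add 5X protein mix (GST-E1A, His-CtBP, 125 nM each); pin 23 nL compound; 2 h at 37 °C, dark; add 5X beads (50 ug/mL); 1 h; read.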
A number is an active result; [ ] = another dose, or the depositor's remark. An excerpt weighted towards active compounds, which were near 10% of everything screened. Unless noted, the call rests on the fitted dose curve; in most records, active means well fitted inhibition curve with a large enough effect; inconclusive means small, poorly fitted or top-dose-only effect; inactive means no such curve, though single readings can be large or run the other way.

What do the screens show for `COc1cc(/C=N/NC(=O)c2ccoc2C)ccc1O`?
Six1-Eya2 inh: inactive; JMJD2A Tudor inh: inactive; BAZ2B block: inactive; G9a block: 50.1µM; HP1b chromo inh: inactive; CtBP-E1A inh: inactive

Results for COc1ccc(-c2nc3sc(CCNC(=O)C(=O)Nc4ccccc4C#N)c(C)n3n2)cc1 ?
JMJD2A Tudor inh: inactive; BAZ2B block: inactive; G9a block: inactive; HP1b chromo inh: inactive

What do the screens show for `COc1ccc(Cl)cc1C(=O)C1CCCN(Cc2cnc(N3CCOCC3)s2)C1` (centres undefined)?
Six1-Eya2 inh: inactive; JMJD2A Tudor inh: 14.1µM; BAZ2B block: inactive; G9a block: inactive; HP1b chromo inh: inconclusive; CtBP-E1A inh: inactive

What do the screens show for `CCOc1ccc(NC(=O)CSc2ncc3c(n2)-c2ccccc2N(C)S3(=O)=O)cc1`?
JMJD2A Tudor inh: inactive; BAZ2B block: inactive; G9a block: inactive; HP1b chromo inh: inactive

How did COC(=O)c1ccc(C2/C(=C(/O)c3ccc4c(c3)CC(C)O4)C(=O)C(=O)N2Cc2cccnc2)cc1 (centres undefined) do in these assays?
Six1-Eya2 inh: inactive; JMJD2A Tudor inh: inconclusive; BAZ2B block: inactive; G9a block: 70.8µM; HP1b chromo inh: inactive; CtBP-E1A inh: inactive

How did O=S(=O)(O)CCCS(=O)(=O)O do in these assays?
G9a block: inactive[12.7 µM]

How did O=[S+]([O-])(c1cc2ccccc2o1)N1CCN([S+](=O)([O-])c2c(F)cccc2F)CC1 do in these assays?
JMJD2A Tudor inh: inactive

How did C=CCn1c(SCC(=O)N2CC(C)OC(C)C2)nnc1-c1ccncc1 (centres undefined) do in these assays?
Six1-Eya2 inh: inactive; JMJD2A Tudor inh: inactive; BAZ2B block: inactive; G9a block: 7.9µM; HP1b chromo inh: inactive; CtBP-E1A inh: inactive

What do the screens show for `Cc1c(SCCO)c(=O)[nH]c2cc3c(cc12)OCO3`?
Six1-Eya2 inh: inactive; JMJD2A Tudor inh: inactive; BAZ2B block: inactive; G9a block: 50µM; HP1b chromo inh: inactive; CtBP-E1A inh: inactive

How did CCCC12CN3CC(CCC)(CN(C1)C3c1ccco1)C2=O (centres undefined) do in these assays?
Six1-Eya2 inh: inactive; JMJD2A Tudor inh: inactive; BAZ2B block: inactive; HP1b chromo inh: inactive; CtBP-E1A inh: inactive

Results for COc1ccc(/C=C2\CCCC3C2=NN(C(=O)CSc2ncn[nH]2)C3c2ccc(OC)cc2)cc1 (centres undefined) ?
Six1-Eya2 inh: inactive; JMJD2A Tudor inh: inactive; BAZ2B block: inactive; G9a block: inactive; HP1b chromo inh: inactive; CtBP-E1A inh: inactive

How did NC(=O)C(CCc1nc2ccccc2[nH]1)NS(=O)(=O)c1ccccc1 (centres undefined) do in these assays?
Six1-Eya2 inh: inactive; CtBP-E1A inh: inactive

What do the screens show for `COc1ccc(-c2cc3ccc(OCc4nn[nH]n4)cc3oc2=O)cc1OC`?
Six1-Eya2 inh: inactive; JMJD2A Tudor inh: inactive; BAZ2B block: inactive; G9a block: 45µM; HP1b chromo inh: inactive; CtBP-E1A inh: inactive

Results for Cc1nc2ccccc2c2c(N)c3ccccc3n12 ?
Six1-Eya2 inh: inactive; JMJD2A Tudor inh: inconclusive; BAZ2B block: inconclusive; G9a block: 18µM; HP1b chromo inh: inconclusive; CtBP-E1A inh: inactive

How did COCCn1c(=O)c(-c2ccc(Cl)cc2)nc2cnc(N(C)C)nc21 do in these assays?
G9a block: inactive[0.501 µM]

What do the screens show for `CSc1ccccc1NC(=O)C1(C)CCN1C(=O)Cc1ccccc1Cl` (centres undefined)?
Six1-Eya2 inh: inactive; CtBP-E1A inh: inactive

How did C=C(C)C(=O)Nc1ccc2c(c1)OCCOCCOCCO2 do in these assays?
Six1-Eya2 inh: inconclusive; JMJD2A Tudor inh: 17.8µM; BAZ2B block: 11.2µM; G9a block: 10µM; HP1b chromo inh: 12.6µM; CtBP-E1A inh: inactive

How did COc1cccc(CN2CCC(C(=O)N3CCN(Cc4ccc5c(c4)OCO5)CC3)CC2)c1OC do in these assays?
Six1-Eya2 inh: inactive; JMJD2A Tudor inh: 3.16µM; BAZ2B block: inactive; G9a block: inactive; HP1b chromo inh: inconclusive; CtBP-E1A inh: inactive

What do the screens show for `CC1CCCN(Cc2c(O)ccc3c2O/C(=C\c2ccco2)C3=O)C1` (centres undefined)?
Six1-Eya2 inh: inconclusive; JMJD2A Tudor inh: inconclusive; BAZ2B block: inconclusive; G9a block: 3.5µM; HP1b chromo inh: inactive; CtBP-E1A inh: inactive

What do the screens show for `O=C(CCNS(=O)(=O)c1ccc(Cl)cc1)OCC(=O)c1ccc[nH]1`?
Six1-Eya2 inh: inactive; JMJD2A Tudor inh: inactive; BAZ2B block: inactive; G9a block: inactive; HP1b chromo inh: inactive; CtBP-E1A inh: inactive

What do the screens show for `CCc1cc(=S)n2c([nH]c3ccccc32)c1C#N`?
Six1-Eya2 inh: inactive; JMJD2A Tudor inh: 20µM; BAZ2B block: 79µM; G9a block: 4µM; HP1b chromo inh: 40µM; CtBP-E1A inh: inactive

How did CCOC(=O)c1c[nH]c2c(C)ccc(Cl)c2c1=O do in these assays?
Six1-Eya2 inh: inactive; JMJD2A Tudor inh: 28µM; BAZ2B block: inactive; G9a block: inactive; HP1b chromo inh: inactive; CtBP-E1A inh: inactive

Results for O=C1CC(N2CCN(c3ccc(O)cc3)CC2)C(=O)N1Cc1cccs1 (centres undefined) ?
Six1-Eya2 inh: inactive; JMJD2A Tudor inh: 56µM; BAZ2B block: inactive; G9a block: inactive[12.7 µM]; HP1b chromo inh: inconclusive; CtBP-E1A inh: inactive

Results for O=C1NCCCC1C(=O)N/N=C/c1ccccc1[N+](=O)[O-] (centres undefined) ?
Six1-Eya2 inh: inactive; JMJD2A Tudor inh: inactive; BAZ2B block: inactive; G9a block: inconclusive; HP1b chromo inh: inactive; CtBP-E1A inh: inactive

Results for COc1cc(NC(=O)CCc2c(C)n(C)c3cc(-c4ccccc4C)nn3c2=O)cc(OC)c1OC ?
JMJD2A Tudor inh: inactive; BAZ2B block: inactive; G9a block: inactive; HP1b chromo inh: inactive

What do the screens show for `COc1ccc(-n2c(=O)c3ccccc3n(CC(=O)NCCc3ccccc3)c2=O)c(OC)c1`?
JMJD2A Tudor inh: inactive; BAZ2B block: inactive; G9a block: inactive; HP1b chromo inh: inactive

What do the screens show for `CCOC(=O)C1=C(C)N=c2s/c(=C/c3ccc(OCC(=O)O)c(OC)c3)c(=O)n2C1c1ccc(Cl)cc1` (centres undefined)?
Six1-Eya2 inh: inactive; JMJD2A Tudor inh: 20µM; HP1b chromo inh: 32µM; CtBP-E1A inh: inactive

What do the screens show for `Cc1ccc2c(NC(=O)c3ccco3)cccc2n1`?
Six1-Eya2 inh: inactive; JMJD2A Tudor inh: inactive; BAZ2B block: inactive; G9a block: 50.1µM; HP1b chromo inh: inactive; CtBP-E1A inh: inactive
